In PubChem BioAssay (Tox21):
Values without a mark were called inactive. Inconclusive results are not listed. A call without a number means that no potency is given here. Activity calls are given as the source filed them. Unless noted, calls come from the whole dose curve; as a rule, active = well fitted curve in the direction sought with a large enough effect in the repeat runs; inconclusive = weak or mixed curves; inactive = no such curve, though single readings can be large; an effect the other way counts as inactive or inconclusive.

Experiments:
[1] = qHTS assay to identify small molecule antagonists of the TGF-beta/Smad signaling pathway - cell viability counter screen (AID 1346824); note: nearly all actives have a fitted effect of over 50% in size
Summary of the method: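 SBE-bla HEK 293T cells were plated overnight at 37 C, then given compounds in DMSO plus TGF-beta1 (added as 0.25 ng/mL solution) for 5 hr. After the bla read, CellTiter-Glo was added to the same wells and luminescence read after 30 min at room temperature.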

[2] = qHTS assay to identify small molecule agonists of the TGF-beta/Smad signaling pathway - cell viability counter screen (AID 1346829); note: top concentration of the series differs between compounds; nearly all actives have a fitted effect of over 45% in size
Summary of the method: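 Compound-treated SBE-bla HEK 293T cells (5 hr, 37 C) were assessed for viability with CellTiter-Glo in parallel with the reporter read.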

[3] = qHTS assay to identify small molecule agonists of the TGF-beta/Smad signaling pathway (AID 1346859; active = well fitted activation curve with a large enough effect in the signal ratio in the repeat runs, not every such curve was filed as active; the % refers to the signal ratio; note: series mostly up to about 77 µM)
Summary of the method: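 Dual-wavelength fluorescence (460/530 nm emission) quantified beta-lactamase expression under the Smad binding element in HEK 293T cells following 5 hr compound treatment at 37 C.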

[4] = Human pregnane X receptor (PXR) small molecule agonists, qHTS cell viability counter screen (AID 1346977); note: nearly all actives have a fitted effect of over 50% in size; note: potency is the fitted concentration of half-maximal effect
Summary of the method: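 HepG2 cells stably carrying the PXR-Luc reporter are cultured with 5% charcoal-stripped FBS and treated with compounds for 24hr. CellTiter-Fluor is added at 23hr and fluorescence is read after 1hr.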

[5] = Caspase-3/7 induction in HepG2 cells by small molecules, qHTS assay (AID 1346978); note: nearly all actives have a fitted effect of over 15% in size; note: potency is the fitted concentration of half-maximal effect
Summary of the method: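 Wild-type HepG2 cells (2,000/well) were settled 5 h at 37 C, 5% CO2, then exposed to compounds in DMSO for 17 h. Caspase-3/7 activity was read by luminescence 30 min after adding Caspase-Glo 3/7 reagent at room temperature.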

[6] = Caspase-3/7 induction in CHO-K1 cells by small molecules, qHTS cell viability counter screen (AID 1346979); note: nearly all actives have a fitted effect of over 35% in size; note: potency is the fitted concentration of half-maximal effect
Summary of the method: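 Seeding: 1,500 CHO-K1 cells/well. Rest: 5hr, 37C. Treatment: compounds in DMSO, 16hr. Read: CellTiter-Fluor, 1hr, fluorescence.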

[7] = target: Nuclear receptor subfamily 1 group I member 2 (Homo sapiens) (UniProt O75469); assay: Human pregnane X receptor (PXR) small molecule agonists, qHTS assay (AID 1346982); note: nearly all actives have a fitted effect of over 35% in size; note: potency is the fitted concentration of half-maximal effect
Nuclear receptor subfamily 1 group I member 2 (Homo sapiens), sequence (O75469 whole entry, looked up): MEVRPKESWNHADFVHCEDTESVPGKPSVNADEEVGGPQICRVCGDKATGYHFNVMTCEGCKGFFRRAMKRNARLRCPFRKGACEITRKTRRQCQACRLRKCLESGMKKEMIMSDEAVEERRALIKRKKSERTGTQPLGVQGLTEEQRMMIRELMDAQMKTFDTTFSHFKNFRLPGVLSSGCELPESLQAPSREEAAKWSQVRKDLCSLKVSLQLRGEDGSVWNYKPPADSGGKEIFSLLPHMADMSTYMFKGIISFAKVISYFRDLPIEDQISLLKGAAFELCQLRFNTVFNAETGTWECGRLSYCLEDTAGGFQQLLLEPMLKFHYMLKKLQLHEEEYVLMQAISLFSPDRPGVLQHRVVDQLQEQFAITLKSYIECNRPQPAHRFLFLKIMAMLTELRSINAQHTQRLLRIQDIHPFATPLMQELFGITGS
Summary of the method: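 Stable HepG2 line reporting PXR-mediated CYP3A4 expression via luciferase. Treatment: 24 hr with compounds in DMSO at 37 C. Detection: ONE-Glo luminescence.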

[8] = target: Nuclear receptor subfamily 1 group I member 2 (Homo sapiens) (UniProt O75469); assay: CYP3A4 induction through human pregnane X receptor (PXR) by small molecules, qHTS assay (AID 1346984); note: nearly all actives have a fitted effect of over 40% in size
Summary of the method: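 After 24 h at 37C with compound, DPX-2 cells (HepG2, co-transfected PXR response element and CYP3A4 promoter-luciferase) got 3uM final P450-Glo Luciferin-IPA for 3 h; One-Glo luminescence followed.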

[9] = target: Nuclear receptor subfamily 1 group I member 2 (Homo sapiens) (UniProt O75469); assay: Human pregnane X receptor (PXR) activation by small molecules, qHTS assay (AID 1346985); note: nearly all actives have a fitted effect of over 40% in size
Summary of the method: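 DPX-2 cells (HepG2 co-transfected with a PXR response element and a CYP3A4-promoter luciferase construct) were seeded at 2,000 per well, rested 5 hr at 37C, then exposed to DMSO-dissolved compounds for 24 hr. Activation was read as luciferase luminescence.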

[10] = target: Cytochrome P450 2D6 (Homo sapiens) (UniProt P10635); assay: Cytochrome P450 Family 2 Subfamily D Member 6 (CYP2D6) small molecule antagonists: luciferase reporter qHTS assay (AID 1671196); note: nearly all actives have a fitted effect of over 50% in size; note: potency is the fitted concentration of half-maximal effect
Cytochrome P450 2D6 (Homo sapiens), sequence (P10635 whole entry, looked up): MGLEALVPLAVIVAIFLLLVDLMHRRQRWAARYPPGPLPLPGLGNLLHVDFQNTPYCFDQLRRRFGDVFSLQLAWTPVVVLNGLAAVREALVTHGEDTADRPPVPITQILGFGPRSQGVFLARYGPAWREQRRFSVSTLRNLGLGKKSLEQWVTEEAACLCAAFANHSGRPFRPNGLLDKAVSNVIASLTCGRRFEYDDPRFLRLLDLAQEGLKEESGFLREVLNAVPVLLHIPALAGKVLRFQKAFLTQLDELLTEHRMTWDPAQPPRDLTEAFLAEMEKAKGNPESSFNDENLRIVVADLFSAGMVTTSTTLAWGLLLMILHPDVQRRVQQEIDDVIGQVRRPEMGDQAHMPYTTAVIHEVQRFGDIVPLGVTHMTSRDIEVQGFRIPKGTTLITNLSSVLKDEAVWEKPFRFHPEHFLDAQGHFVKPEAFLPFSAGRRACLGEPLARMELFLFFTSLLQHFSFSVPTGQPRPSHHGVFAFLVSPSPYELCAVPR
Summary of the method: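 Chemicals tested for interference with CYP2D6 activity; proluciferin substrate, NADPH regeneration, 1 h at room temperature, luminescent detection.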

[11] = target: Cytochrome P450 2C19 (Homo sapiens) (UniProt P33261); assay: Cytochrome P450 Family 2 Subfamily C Member 19 (CYP2C19) small molecule antagonists: luciferase reporter qHTS assay (AID 1671197); note: nearly all actives have a fitted effect of over 65% in size; note: potency is the fitted concentration of half-maximal effect
Cytochrome P450 2C19 (Homo sapiens), sequence (P33261 whole entry, looked up): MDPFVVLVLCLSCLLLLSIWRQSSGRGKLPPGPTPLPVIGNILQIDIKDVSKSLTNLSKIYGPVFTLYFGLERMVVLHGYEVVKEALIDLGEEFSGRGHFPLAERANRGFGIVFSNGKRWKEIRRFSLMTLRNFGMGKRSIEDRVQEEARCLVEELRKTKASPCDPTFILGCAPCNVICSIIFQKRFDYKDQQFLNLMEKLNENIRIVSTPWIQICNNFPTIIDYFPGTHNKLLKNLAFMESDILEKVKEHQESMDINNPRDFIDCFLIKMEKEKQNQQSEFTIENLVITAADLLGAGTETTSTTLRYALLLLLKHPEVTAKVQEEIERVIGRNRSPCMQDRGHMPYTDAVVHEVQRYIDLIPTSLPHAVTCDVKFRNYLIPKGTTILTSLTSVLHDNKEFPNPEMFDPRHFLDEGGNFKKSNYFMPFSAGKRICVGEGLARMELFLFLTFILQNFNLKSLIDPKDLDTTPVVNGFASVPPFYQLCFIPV
Summary of the method: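 P450-Glo CYP2C19 screening system; proluciferin substrate; DMSO compound stocks; 10 min RT preincubation; NADPH regeneration, 1 h at 37C; luciferin detection reagent, 20 min RT; luminescence as RLU.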

[12] = target: Cytochrome P450 2C9 (Homo sapiens) (UniProt P11712); assay: Cytochrome P450 Family 2 Subfamily C Member 9 (CYP2C9) small molecule antagonists: luciferase reporter qHTS assay (AID 1671198); note: nearly all actives have a fitted effect of over 50% in size; note: potency is the fitted concentration of half-maximal effect
Cytochrome P450 2C9 (Homo sapiens), sequence (P11712 whole entry, looked up): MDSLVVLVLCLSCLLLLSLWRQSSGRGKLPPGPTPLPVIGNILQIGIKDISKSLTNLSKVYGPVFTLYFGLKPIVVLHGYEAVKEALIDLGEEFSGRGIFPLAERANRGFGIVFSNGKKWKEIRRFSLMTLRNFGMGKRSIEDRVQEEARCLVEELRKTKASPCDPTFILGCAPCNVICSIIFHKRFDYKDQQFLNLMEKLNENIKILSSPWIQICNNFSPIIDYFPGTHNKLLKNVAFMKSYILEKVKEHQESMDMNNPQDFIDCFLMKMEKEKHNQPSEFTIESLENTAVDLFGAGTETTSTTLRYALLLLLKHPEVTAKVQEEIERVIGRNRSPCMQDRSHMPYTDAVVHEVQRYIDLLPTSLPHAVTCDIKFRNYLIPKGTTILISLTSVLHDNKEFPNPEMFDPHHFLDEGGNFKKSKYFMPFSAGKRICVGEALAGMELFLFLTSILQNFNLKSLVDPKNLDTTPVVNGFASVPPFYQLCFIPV
Summary of the method: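 CYP2C9 activity was measured with a P450-Glo proluciferin substrate. Enzyme–substrate mix was held with compound for 10 min at room temperature, then NADPH regeneration solution was added for 1 h at 37C. Luciferin product was read as luminescence.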

[13] = target: Cytochrome P450 1A2 (Homo sapiens) (UniProt P05177); assay: Cytochrome P450 Family 1 Subfamily A Member 2 (CYP1A2) small molecule antagonists: luciferase reporter qHTS assay (AID 1671199); note: nearly all actives have a fitted effect of over 50% in size; note: potency is the fitted concentration of half-maximal effect
Cytochrome P450 1A2 (Homo sapiens), sequence (P05177 whole entry, looked up): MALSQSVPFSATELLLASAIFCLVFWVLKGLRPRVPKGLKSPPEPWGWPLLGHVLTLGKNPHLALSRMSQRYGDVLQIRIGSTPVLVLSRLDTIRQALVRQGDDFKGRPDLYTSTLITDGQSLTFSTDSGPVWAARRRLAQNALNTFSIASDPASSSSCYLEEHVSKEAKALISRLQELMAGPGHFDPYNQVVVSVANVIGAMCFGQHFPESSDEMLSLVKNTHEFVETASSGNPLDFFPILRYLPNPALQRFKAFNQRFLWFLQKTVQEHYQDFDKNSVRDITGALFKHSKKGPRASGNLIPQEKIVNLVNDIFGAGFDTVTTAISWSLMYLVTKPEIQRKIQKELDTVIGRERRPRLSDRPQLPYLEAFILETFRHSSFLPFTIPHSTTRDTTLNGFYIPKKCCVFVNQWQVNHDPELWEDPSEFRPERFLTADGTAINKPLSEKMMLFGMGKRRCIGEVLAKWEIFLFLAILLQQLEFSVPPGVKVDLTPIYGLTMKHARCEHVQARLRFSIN
Summary of the method: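 Read-out is luminescence from luciferin detection reagent (20 min) proportional to CYP1A2 activity; compounds in DMSO preincubated 10 min with enzyme and proluciferin substrate, then NADPH regeneration solution, 1 h, room temperature.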

[14] = target: Thyrotropin-releasing hormone receptor (Homo sapiens) (UniProt P34981); assay: qHTS assay to identify small molecule antagonists of the thyrotropin-releasing hormone receptor (TRHR) signaling pathway (AID 1346877; active = well fitted inhibition curve with a large enough effect in the repeat runs, not every such curve was filed as active; note: series mostly up to about 51 µM)
Thyrotropin-releasing hormone receptor (Homo sapiens), sequence (P34981 whole entry, looked up): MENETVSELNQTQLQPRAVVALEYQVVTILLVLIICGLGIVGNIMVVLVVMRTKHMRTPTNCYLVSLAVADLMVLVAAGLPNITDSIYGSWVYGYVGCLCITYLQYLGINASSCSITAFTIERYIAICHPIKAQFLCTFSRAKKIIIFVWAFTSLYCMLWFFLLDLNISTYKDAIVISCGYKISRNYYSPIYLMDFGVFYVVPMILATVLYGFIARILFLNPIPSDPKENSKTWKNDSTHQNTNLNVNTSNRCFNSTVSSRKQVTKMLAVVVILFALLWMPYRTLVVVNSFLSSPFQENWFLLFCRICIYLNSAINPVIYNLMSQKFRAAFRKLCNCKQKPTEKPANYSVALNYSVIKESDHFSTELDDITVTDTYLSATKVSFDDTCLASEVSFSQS
Summary of the method: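 Overnight-plated (18 h, 37 °C) HEK293 cells expressing TRHR were dye-loaded 2 h, treated with compound, then stimulated with TRH at 1 nM final. Fluorescence intensity was captured every second for 3 min.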

[15] = target: Thyrotropin-releasing hormone receptor (Homo sapiens) (UniProt P34981); assay: qHTS assay to identify small molecule agonists of the thyrotropin-releasing hormone receptor (TRHR) signaling pathway (AID 1346891; calls by dose curve;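 note: HEK293 cells expressing TRHR with calcium dye readout; series mostly up to about 58 µM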)
Summary of the method: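 Kinetic fluorescence (3 min, 1 s intervals) reported intracellular calcium after compound transfer onto TRHR-Hek293 cells pre-loaded with dye for 2 h at 37 °C.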

[16] = Caspase-3/7 induction in CHO-K1 cells by small molecules, qHTS assay (AID 1346980); note: nearly all actives have a fitted effect of over 15% in size
Summary of the method: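 Wild-type cells were seeded at 1,500 per well and settled 5 hr at 37 C, 5% CO2, then exposed to DMSO-dissolved compounds for 17 hr. Caspase-Glo 3/7 reagent was added, and luminescence was read after 30min at room temperature.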

[17] = Caspase-3/7 induction in HepG2 cells by small molecules, qHTS cell viability counter screen (AID 1346981); note: series mostly up to about 92 µM; nearly all actives have a fitted effect of over 30% in size
Summary of the method: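 Treatment of HepG2 cells with DMSO-delivered compounds ran 16 hr at 37 C following a 5-hr pre-incubation of 2,000 cells/well. CellTiter-Fluor fluorescence, read after 1 hr, served as the viability measure in a qHTS format.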

[18] = target: Nuclear receptor subfamily 1 group I member 2 (Rattus norvegicus) (UniProt Q9R1A7); assay: Rat pregnane X receptor (rPXR) activation by small molecules, qHTS assay (AID 1346983); details: rPXR luciferase reporter cells, One-Glo luminescence, 24 h; max activation: active compounds read high; note: nearly all actives have a fitted effect of over 20% in size
Nuclear receptor subfamily 1 group I member 2 (Rattus norvegicus), sequence (Q9R1A7 whole entry, looked up): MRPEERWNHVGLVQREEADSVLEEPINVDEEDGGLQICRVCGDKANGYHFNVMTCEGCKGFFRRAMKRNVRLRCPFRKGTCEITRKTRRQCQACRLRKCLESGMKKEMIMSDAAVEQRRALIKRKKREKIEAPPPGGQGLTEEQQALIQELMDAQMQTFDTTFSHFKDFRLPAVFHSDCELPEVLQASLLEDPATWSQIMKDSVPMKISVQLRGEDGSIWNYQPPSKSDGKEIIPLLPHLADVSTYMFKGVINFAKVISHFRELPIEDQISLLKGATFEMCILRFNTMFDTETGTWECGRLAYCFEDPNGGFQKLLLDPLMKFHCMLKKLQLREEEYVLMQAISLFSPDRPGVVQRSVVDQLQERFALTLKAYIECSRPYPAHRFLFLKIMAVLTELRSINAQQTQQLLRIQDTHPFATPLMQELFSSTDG
Summary of the method: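 Cell-based rPXR luciferase reporter assay, 2,000 cells per well, rested 5hr at 37 C before compound addition in DMSO, then 24 hr at 37 C. One-Glo reagent was added and luminescence read after 30 min at room temperature.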

SMILES	Potency [1]	Potency [2]	Potency [3]	Potency [4]	Potency [5]	Potency [6]	Potency [7]	Potency [8]	Potency [9]	Potency [10]	Potency [11]	Potency [12]	Potency [13]	Potency [14]	Potency [15]	Potency [16]	Potency [17]	max activation [18] [%]
C=C(c1ccc(C(=O)O)cc1)c1cc2c(cc1C)C(C)(C)CCC2(C)C	inactive	inactive	inactive	inactive	68.6 µM (active)	61.1 µM (active)	inactive	inactive	inactive	inactive	inactive	27.5 µM (active)	inactive					
Brc1ccccc1-c1ccccc1	inactive	inactive	inactive			inactive				75.4 µM (active)			16.6 µM (active)	inactive	inactive	inactive	inactive	
COc1cc(C=C2CCC/C(=C\c3ccc(O)c(OC)c3)C2=O)ccc1O	inactive	inactive	inactive	29.8 µM (active)		29.8 µM (active)	inactive	inactive		inactive	24.5 µM (active)	15.5 µM (active)	inactive	inactive	inactive	inactive		
Cc1ccc(-n2[nH]c(C)c(N=Nc3cccc(-c4cccc(C(=O)O)c4)c3O)c2=O)cc1C	inactive	inactive	inactive		inactive	26.6 µM (active)	inactive				inactive		inactive	inactive	inactive	inactive		
CC(=O)Oc1ccc(C2(c3ccc(OC(C)=O)cc3)Oc3ccccc3NC2=O)cc1	inactive	inactive	inactive	inactive	inactive						6.92 µM (active)	2.45 µM (active)	inactive	inactive	inactive	inactive	inactive	
CCOC(=O)[C@@](C)(N)Cc1ccc(O)c(O)c1	inactive	inactive	inactive		inactive		inactive	inactive	inactive	8.71 µM (active)		inactive	inactive	inactive		inactive	inactive	
CN(C)CCOC(c1ccccc1)c1ccccc1 (tested in a mixture with another compound)	inactive	inactive	inactive				61.6 µM (active)							inactive		inactive		
CCC(C)C(=O)OC (configuration not stated)	inactive	inactive	inactive	inactive	inactive	inactive	inactive			inactive	inactive	inactive	inactive	inactive	inactive	inactive	inactive	
C=CC(=O)OCC(O)COc1ccccc1 (configuration not stated)	inactive	inactive	inactive	inactive	inactive	61.1 µM (active)	inactive			inactive	35.6 µM (active)		35.6 µM (active)	inactive	inactive	inactive		
CCOCOCC	inactive	inactive	inactive	inactive	inactive	inactive	inactive			inactive	inactive	inactive	inactive	inactive		inactive	inactive	
CN1[C@@H]2CC[C@@H]1CC(OC(=O)C(CO)c1ccccc1)C2 (some centres not stated)	inactive	inactive	inactive	inactive		inactive										inactive	inactive	
CCCCCCC(C)Nc1ccc(Nc2ccccc2)cc1 (configuration not stated)	inactive	inactive	inactive		inactive		21.7 µM (active)			28.3 µM (active)	5.03 µM (active)		22.4 µM (active)	inactive	inactive	inactive		
O=C(O)Cc1ccc(OCCNC[C@H](O)c2ccccc2)cc1	inactive	inactive	inactive	inactive	inactive	inactive	inactive			inactive	inactive	inactive	inactive			inactive	inactive	
CC(C)N=C(N)/N=C(\N)Nc1ccc(Cl)cc1	inactive	inactive	inactive		inactive	11.9 µM (active)	inactive	inactive	inactive	5.49 µM (active)	15.5 µM (active)			inactive	inactive	inactive	inactive	-16.8
